Experimental findings from PubChem BioAssay (EPA / NIEHS) are described below.

Several values for one entry are separate records, joined by “and”; a condition that tells them apart may be missing. Equal values may be shown once. Where a structure was tested more than once in an assay, its records may differ in their call. Activity calls are given as the source filed them. How the source made its calls: active means hit-call score of the fitted dose curve at least 0.9, where 1 is the maximum; inactive means score below 0.9.

Read-out in assay [1]: Interleukin 17F (IL17F), IL17F (gene 112744)
The assay is described as follows: BSK_BT_xIL17F: BioMAP Diversity Plus: BT Assay for Interleukin 17F (IL17F) Biomarker Activity (AID 2284243). Conditions: primary human B cells with PBMC. A digest of the protocol: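 Human B cells co-cultured with PBMC; secreted IL-17F quantified by LumineX xMAP 24 hours after chemical dosing. Activity fitted in the positive direction against DMSO negative control as baseline.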

Read-out in assay [2]: Actin alpha 1 (ACTA1), ACTA1 (gene 58)
The assay is described as follows: BSK_MyoF_ACTA1: BioMAP Diversity Plus: MyoF Assay for Actin alpha 1 (ACTA1) Biomarker Activity (AID 2284244). Conditions: primary human lung fibroblasts. The essentials:
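Human lung fibroblast (MyoF system) cultures dosed with test chemical; alpha-SMA measured by ELISA 24 h after dosing, normalized to DMSO control. Cytotoxicity tracked in parallel cultures by SRB total-protein staining.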

Read-out in assay [3]: Interleukin 2 (IL2), IL2 (gene 3558)
The assay is described as follows: BSK_BT_xIL2: BioMAP Diversity Plus: BT Assay for Interleukin 2 (IL2) Biomarker Activity (AID 2284245). The settings on record: primary human B cells with PBMC. The essentials: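 Human B cell plus PBMC co-culture, 24 h after chemical dosing; secreted IL-2 quantified by Luminex xMAP multiplex, fitted for signal gain against DMSO baseline.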

Read-out in assay [4]: Basic fibroblast growth factor (bFGF), FGF2 (gene 2247)
The assay is described as follows: BSK_MyoF_bFGF: BioMAP Diversity Plus: MyoF Assay for Basic fibroblast growth factor (bFGF) Biomarker Activity (AID 2284246). Conditions: primary human lung fibroblasts. The essentials: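 Human lung fibroblast cultures were dosed and measured 24 h later in 96-well format. bFGF biomarker levels quantified by ELISA, with activity fitted in the positive direction against DMSO.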

Read-out in assay [5]: Monokine induced gamma interferon (MIG), CXCL9 (gene 4283)
The assay is described as follows: BSK_KF3CT_MIG: BioMAP Diversity Plus: KF3CT Assay for Monokine induced gamma interferon (MIG) Biomarker Activity (AID 2284248). The settings on record: primary human keratinocytes with fibroblasts. A digest of the protocol:
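Parallel cultures were stained with SRB (560 nm) to check cytotoxicity. MIG was quantified by ELISA in a primary human skin keratinocyte/fibroblast co-culture 24 h post-dosing, with gain of signal fitted relative to DMSO.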

Read-out in assay [6]: Vascular cell adhesion molecule 1 (VCAM1), VCAM1 (gene 7412)
The assay is described as follows: BSK_BF4T_VCAM1: BioMAP Diversity Plus: BF4T Assay for Vascular cell adhesion molecule 1 (VCAM1) Biomarker Activity (AID 2284249). Conditions: primary human bronchial epithelial cells with fibroblasts. A digest of the protocol: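 Human bronchial epithelial cell and dermal fibroblast co-culture exposed 24 h. VCAM-1 measured by ELISA; parallel SRB total-protein staining for cytotoxicity. Fitted in positive direction relative to DMSO.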

Read-out in assay [7]: Collagen I, COL1A1 (gene 1277)
The assay is described as follows: BSK_hDFCGF_CollagenI: BioMAP Diversity Plus: hDFCGF Assay for Collagen I Biomarker Activity (AID 2284250). The settings on record: primary human foreskin fibroblasts. The essentials:
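Primary human foreskin fibroblasts exposed to chemical for 24 h; Collagen I levels measured by ELISA. Cytotoxicity checked by SRB total-protein staining in parallel cultures.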

Read-out in assay [8]: Interferon-inducible T-cell alpha chemoattractant (ITAC), CXCL11 (gene 6373)
The assay is described as follows: BSK_hDFCGF_ITAC: BioMAP Diversity Plus: hDFCGF Assay for Interferon-inducible T-cell alpha chemoattractant (ITAC) Biomarker Activity (AID 2284251). The settings on record: primary human foreskin fibroblasts. A digest of the protocol:
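Primary human foreskin fibroblasts (hDFCGF system) treated for 24 h; I-TAC quantified by ELISA. Gain-direction fitting versus DMSO; parallel SRB staining of total protein flagged overt cytotoxicity.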

Read-out in assay [9]: Monocyte Chemoattractant Protein-1 (MCP1), CCL2 (gene 6347)
In words: BSK_IMphg_MCP1: BioMAP Diversity Plus: IMphg Assay for Monocyte Chemoattractant Protein-1 (MCP1) Biomarker Activity (AID 2284253). The settings on record: primary human endothelial cells with macrophages. The essentials: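 Human venular endothelial cells co-cultured with macrophages; MCP-1 measured by ELISA 24 hours post-dose and fitted against DMSO. Cytotoxicity monitored by SRB total-protein staining in parallel cultures.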

Read-out in assay [10]: Interleukin-8 (IL8), CXCL8 (gene 3576)
In words: BSK_KF3CT_IL8: BioMAP Diversity Plus: KF3CT Assay for Interleukin-8 (IL8) Biomarker Activity (AID 2284254). Conditions: primary human keratinocytes with fibroblasts. The essentials: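 IL-8 by ELISA in primary human skin co-culture (keratinocytes plus fibroblasts) 24 h post-dose, DMSO as baseline. Cytotoxicity assessed in parallel by sulforhodamine B total-protein staining.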

Take `O=C(O)C(F)(F)OC(F)(F)C(F)(F)OC(F)(F)F`: the result in assay [1], in assay [2], in assay [3], in [4], in assay [5] and in [6] was inactive. The outcome in assay [7], in [8], in assay [9] and in assay [10] was inactive.
Consider `Cc1c([N+](=O)[O-])cc2c(c1[N+](=O)[O-])C(C)(C)CC2(C)C`, for which the AC50 in [1] and in assay [3] was 20 µM (active) throughout. Moreover, the outcome in [2] and in assay [4] was inactive.
`CC(C)(C)c1ccccc1OP(=O)(Oc1ccccc1)Oc1ccccc1`: the AC50 – broadly, the concentration giving half of the maximal activity seen – in assay [1] is 29 µM (active); in [2], 20 µM (active); in [3], 28.2 µM (active). For the same molecule, the outcome in assay [4] was inactive.
For the molecule `CCOP(=S)(OCC)SCn1nnc2ccccc2c1=O`, in assay [1], the half-maximal activity concentration (AC50) was 24 µM (active). Also, the outcome in [2], in assay [3] and in assay [4] was inactive.
As to `O=C(O)C=CC(F)(C(F)(F)F)C(F)(F)F`, the concentration at half-maximal activity (AC50) in assay [1] was 0.219 µM (active). Also, the result in [1], in [2], in assay [3], in [4], in [5] and in assay [6] was inactive. The outcome in assay [7], in assay [8], in assay [9] and in [10] was inactive.
With `O=S(=O)(F)C(F)(F)C(F)(F)C(F)(F)C(F)(F)C(F)(F)C(F)(F)C(F)(F)C(F)(F)F`, the outcome in assay [1], in assay [2], in assay [3], in assay [4], in [5] and in assay [6] was inactive. The outcome in assay [7], in assay [8], in [9] and in assay [10] was inactive.
Regarding `CCCCC(CC)COC(=O)c1c(Br)c(Br)c(Br)c(Br)c1C(=O)OCC(CC)CCCC` (stereo not given), the result in assay [1], in assay [2], in assay [3] and in [4] was inactive.
Take `c1ccc2c(c1)sc1ccccc12`: the outcome in assay [1], in assay [2], in assay [3] and in assay [4] was inactive.
Regarding `Cc1ccc2c(c1N)C(=O)c1ccccc1C2=O`, in [1], the half-maximal activity concentration (AC50) was 20 µM (active). The outcome in [2], in assay [3] and in [4] was inactive.
`CCOP(=S)(OCC)SCSc1ccc(Cl)cc1`: the outcome in assay [1], in assay [3] and in [4] was inactive. In addition, in [2], the AC50 is 3.97 µM (active).
Turning to `NC(=O)C(F)(F)C(F)(F)F`, the result in [1], in assay [2], in assay [3], in [4], in [5] and in [6] was inactive. Moreover, the result in [7], in [8], in assay [9] and in [10] was inactive.
Turning to `O=P(OCC(Br)CBr)(OCC(Br)CBr)OCC(Br)CBr` (stereo not given), the AC50 in [1] and in assay [3] was 27.7 µM (active) in each case. For the same molecule, the outcome in [2] and in assay [4] was inactive.
On to `O=C(O)C(F)(F)C(F)(F)C(=O)O`, for which the result in [1], in assay [2], in [3], in [4], in assay [5] and in assay [6] was inactive. Moreover, the result in assay [7], in assay [8], in assay [9] and in [10] was inactive.
Turning to `CCCCC(CC)COP(=O)(Oc1ccccc1)Oc1ccccc1` (stereo not given), the AC50 in [1] was 20 µM (active); in assay [2], 8.64 µM (active); in assay [3], 20 µM (active); in [4], 12.3 µM (active).
Regarding `ClC(Cl)=C(c1ccc(Cl)cc1)c1ccccc1Cl`, the AC50 is 32.2 µM (active) in assay [1], 5.45 µM (active) in assay [2], 31.4 µM (active) in assay [3] and 9.45 µM (active) in assay [4].
Regarding `CCOP(=S)(NC(C)C)Oc1ccccc1C(=O)OC(C)C` (stereo not given), the AC50 in [1] was 28.7 µM (active); in [3], 20 µM (active). For the same molecule, the outcome in assay [2] and in assay [4] was inactive.
In the case of `COP(=O)(CCC(=O)NCO)OC`, the outcome in assay [5], in [7], in assay [8] and in assay [10] was inactive.
With `COP(N)(=S)OC`, the outcome in [1], in assay [2], in [3] and in assay [4] was inactive.
Turning to `C=CC(=O)OCC(F)(F)C(F)F`, the half-maximal activity concentration (AC50) is 12.4 µM (active) and 21.8 µM (active) in assay [1]; 48.8 µM (active) and 46.5 µM (active) in [2]; 30.6 µM (active) and 34.5 µM (active) in assay [3]; 52.2 µM (active) in [5]; 30 µM (active) in assay [6]; 12.7 µM (active) and 18.4 µM (active) in assay [8]. For the same molecule, the result in assay [4], in assay [5], in [6], in [7], in assay [9] and in assay [10] was inactive.
For `FC(F)(F)C(F)(C(F)(F)F)C(F)(F)C(F)(F)CC1CO1` (stereo not given), the outcome in assay [1], in assay [2], in assay [3], in assay [4], in [5] and in assay [6] was inactive. The outcome in assay [7], in assay [8], in [9] and in assay [10] was inactive.
